# High-throughput results from PubChem.
# An excerpt weighted towards active compounds, which were near 2.4% of everything screened.
# D2 ag-1: agonists of human D2 dopamine receptor | P14416 | HEK293 T-REx D2 cells, calcium flux agonist mode | activation, % at 2 µM | 340,000 compounds, 0.53% hits | AID 485358;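 active = activation over 3 SD above normal in the single-dose calcium agonist read, cut at about 30% in these data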
# Target sequence (P14416 whole entry, looked up): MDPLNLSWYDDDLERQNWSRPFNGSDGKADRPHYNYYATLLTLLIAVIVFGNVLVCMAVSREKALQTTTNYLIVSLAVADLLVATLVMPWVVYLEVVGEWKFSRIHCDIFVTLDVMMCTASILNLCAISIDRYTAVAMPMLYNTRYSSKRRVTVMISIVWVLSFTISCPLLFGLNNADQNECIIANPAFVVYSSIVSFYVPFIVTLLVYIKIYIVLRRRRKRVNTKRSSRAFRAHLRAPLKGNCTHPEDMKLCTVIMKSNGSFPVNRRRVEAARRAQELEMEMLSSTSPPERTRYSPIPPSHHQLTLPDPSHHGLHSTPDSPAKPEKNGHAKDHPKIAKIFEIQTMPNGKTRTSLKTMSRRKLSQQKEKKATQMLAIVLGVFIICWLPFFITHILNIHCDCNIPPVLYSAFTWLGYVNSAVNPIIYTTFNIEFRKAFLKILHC
#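 Calcium-flux readout, 1 cycle/sec over 180 s following compound pin transfer, in inducible HEK293 Trex D2 cells (force-coupled); dopamine controls included. Positive calcium responses during this window marked compounds as potential agonists.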
# D2 antagonist: D2 dopamine receptor (human) antagonism. 340,000 compounds, 2% hits. AID 485344. P14416. inhibition, % at 10 µM. HEK293 TREx D2 cells, calcium flux, dopamine EC80; in the data active = inhibition above about 30%; inactive = below that, where a call was filed
#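 Calcium flux kinetic readout in an inducible HEK293 TREx D2 line plated overnight at 30 C. After 180 s compound exposure, an EC80 dopamine challenge follows with another 180 s kinetic read to detect antagonism.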
# D2 PAM-1: potentiates the human D2 dopamine receptor allosterically; P14416; DiscoveRx D2 beta-arrestin cells, luminescence, 90 min; 100% = 57 uM dopamine signal; potentiation, % (concentration not given with the values); 360,000 compounds, 0.23% hits; AID 624464; in the data active = potentiation above about 50%; inconclusive = mostly about 30% to 49%
#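 D2 cells co-treated with compound plus 50 nM dopamine (EC20) for 90 min at 37 deg C to detect potentiation. Beta-arrestin recruitment was read as enzyme-fragment luminescence after 1 h at ambient temperature. Full response was set by 57 uM dopamine.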
# D2 ag-2: agonists of human D2 dopamine receptor (beta-arrestin); P14416; DiscoveRx PathHunter D2 beta-arrestin, luminescence, 90 min; 100% = 57 uM dopamine signal; activation, % (no concentration beside the values); 360,000 compounds, 0.084% hits; in the data active = activation above about 40%; inconclusive = between about 15% and that limit
#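 DiscoveRx PathHunter D2 beta-arrestin cells (2,100/well) attached overnight, then compound-stimulated 90 min at 37 C in HBSS/10 mM HEPES/0.1% Tween-20 buffer; beta-galactosidase complementation read by luminescence after 1 h at ambient temperature. Dopamine 57 uM final (EC100) as control.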
# D2 PAM-2: D2 dopamine receptor (human) potentiation. 340,000 compounds, 0.34% hits. P14416. HEK293 T-REx D2, calcium flux, EC20 dopamine potentiation. potentiation, % at 10 µM;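 active = potentiation over 3 SD above the plate norm, cut at about 30% in these data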
#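 Tetracycline-induced HEK293 T-REx cells force-coupled to calcium signalling expressed D2; compounds were pin-added after a 10 s baseline, read kinetically 180 s, then an EC20 dopamine challenge followed with a further 180 s calcium read.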
# Numbers stand for hits; - = inactive; ? = inconclusive; . = no result given.
SMILES,D2 ag-1,D2 antagonist,D2 PAM-1,D2 ag-2,D2 PAM-2
CC1=C(C(=O)Nc2ccccc2)C(c2ccccc2C)n2nc(SCC(=O)c3ccc(C)cc3)nc2N1 (stereo not drawn),-,.,.,.,-
Cc1ccc(C(=O)N(c2ccc(C)cc2)S(=O)(=O)c2ccc(Cl)cc2)cc1,-,.,.,.,-
COc1ccc(/C=C2\SC(=S)N(CCC(=O)N3CCCCC3)C2=O)cc1,-,-,-,-,-
Oc1ccc(/C=N/Nc2ccc(Cl)nn2)c(O)c1O,-,-,-,49.7,-
COc1cc(OC)c(CNC2CCCCCC2)cc1Br,-,49,-,-,-
Brc1cccc(C2Nc3cccc4cccc(c34)N2)c1,-,-,-,-,-
CC(=O)c1ccc(NS(=O)(=O)c2ccc3[nH]c(=O)[nH]c3c2)cc1,-,.,.,.,-
COc1ccc(S(=O)(=O)N2CCCCCC2)cc1C(=O)N(C)Cc1ccc(Cl)cc1Cl,-,47,-,-,-
COc1ccc(CCNC(=O)c2ccc3c(c2)CCN3S(=O)(=O)c2ccc(Cl)cc2)cc1,-,.,.,.,-
N#CCc1ccc(C(=O)c2ccccc2)s1,-,40,-,-,-
COc1ccc(SC[C@H](Cc2ccccc2)N2CC[C@@H](O)CCC2=O)cc1,-,-,-,-,-
CSc1ccc(/C=C/C(=O)OCC(=O)NC2CCCC2)cc1,.,.,-,-,.
COc1ccc(CN2CCCC(N3CCN(c4cccc(Cl)c4)CC3)C2)cc1OC (stereo not drawn),38.4,-,-,-,-
CCC(=O)Nc1ccc(C(=O)n2nc(C)cc2C)cc1,-,-,-,-,-
CCOc1ccccc1C(=O)N1CC(=O)Nc2ccc(Cl)cc2C1c1ccccc1 (stereo not drawn),-,.,.,.,-
COc1cc(O)c(C(CCN2CCN(c3ccccc3)CC2)c2ccc(N(C)C)cc2)c(OC)c1 (stereo not drawn),-,32,-,-,-
N#Cc1c(-c2ccc(F)cc2)noc1N,-,-,96.1,?,-
CCOCC(=O)Nc1nc2ccc(OC)cc2s1,-,-,-,-,.
CCc1ccc(CNC(=O)COc2cc(=O)n(CC)c3ccccc23)cc1,-,.,.,.,-
COc1ccc(CC(=O)Nc2ccccc2C(=O)N2CCOCC2)cc1,-,43.5,-,-,-
O=C(NNC(=O)c1cccc(C(F)(F)F)c1)c1ccc(-n2cnnn2)cc1,.,.,-,-,.
COc1ccccc1CNC(=O)CCS(=O)(=O)c1ccc2c(c1)oc(=O)n2C,-,.,.,.,-
C=C1C(=O)C=C2CN(C(=O)c3ccccc3)[C@@](Cc3ccc(F)cc3)(C(=O)OC)[C@@H]12,-,44,-,-,-
CCOC(=O)c1c(C)[nH]c(C)c1S(=O)(=O)Nc1ccc(CN2CCCCC2)cc1,-,-,-,-,-
CCOc1ccc(NC(=O)Cn2c(=O)n(Cc3ccc4c(c3)OCO4)c(=O)c3ccc(C(=O)NC4CCCCC4)cc32)cc1,-,.,.,.,-
SMILES,D2 ag-1,D2 antagonist,D2 PAM-1,D2 ag-2,D2 PAM-2
COc1ccc(NC(=O)C(=O)NCCN2CCN(C(=O)c3ccc(C)cc3)CC2)cc1,-,46.0,-,-,-
Cc1cc(=O)oc2c(C)c(OCC(=O)N3CCN(c4ccc(F)cc4)CC3)ccc12,-,-,-,-,-
CCOc1ccc(OC(=O)c2sc3ncn(Cc4cccc(F)c4)c(=O)c3c2C)cc1,-,.,.,.,-
CCN1CCN(Cc2nc3cc(NC(=O)c4cc(OC)c(OC)c(OC)c4)ccc3n2CC)CC1,-,.,.,.,-
CCCOc1ccccc1C(=O)N(Cc1cccc(Br)c1)C1CCS(=O)(=O)C1 (stereo not drawn),-,47,-,-,-
CC(=O)Nc1sc(/C(C#N)=C\c2cccc(Cl)c2)nc1-c1ccc(C)cc1,61.0,30.2,-,-,-
COC(=O)C1C(=O)NC(SC)=C(C#N)C1c1ccccc1 (stereo not drawn),-,-,-,-,34
CC(C)Cn1c(CCCNC(=O)c2ccc(F)cc2)nc2ccccc21,-,30.9,-,-,-
CC1CCN(CCc2nc3cc(NC(=O)COc4ccccc4)ccc3n2C)CC1,-,59,-,-,-
Cc1ccc2nc(N3C(=O)C(O)=C(C(=O)c4ccc(C)o4)C3c3ccco3)sc2c1 (stereo not drawn),-,31.3,-,-,-
O=C(O)Cc1sc(Nc2ccccc2)nc1-c1ccccc1,-,.,.,.,-
COc1cccc(CNC(=O)CSc2nc3ccccc3nc2Cc2ccccc2)c1,-,.,.,.,-
O=C(CN(C(=O)c1csnn1)c1ccccc1F)NCc1ccc2c(c1)OCO2,-,-,-,-,-
O=C(Nc1ccc(NC(=O)C2CC2)nc1)c1cccc(F)c1,-,-,-,-,-
CC/C(=N\NC(=O)COc1ccc(Br)cc1)c1ccc(OC)c(OC)c1,.,.,-,-,.
COc1ccc2c3c(cccc13)OC2=O,-,-,-,-,-
Cc1ccc(S(=O)(=O)N(C(=O)c2ccco2)c2cc3sc(=O)oc3c3ccccc23)cc1,-,-,63,?,-
OC(c1cccc(Cl)c1)c1nccc2ccccc12 (stereo not drawn),-,-,-,-,-
CCCCn1c(/N=C/c2ccc(N(C)C)cc2)nc2ccccc21,-,-,-,-,49
O=C(CN1CCOCC1)Nc1scc2c1c(=O)oc1ccccc12,-,35.7,-,-,-
COc1ccc(CN2COc3ccc4c(-c5ccc(OC)cc5)cc(=O)oc4c3C2)cc1,.,.,.,.,-
COCCNC(=O)/C(C#N)=C/c1cc(C(C)C)c(OC)cc1C,-,-,-,-,-
N#CCCn1cc(/C=N/N=C2\NC(=O)C(CC(=O)O)S2)c(-c2ccc(F)cc2)n1 (stereo not drawn),-,35,-,-,-
CCCCC(=O)NC(=S)Nc1ccccc1C(=O)Nc1ccccc1,-,-,-,-,-
CCC(CC)C(=O)NC12CC3CC(CC(C3)C1)C2,-,33,-,-,-
SMILES,D2 ag-1,D2 antagonist,D2 PAM-1,D2 ag-2,D2 PAM-2
COc1cccc(C(=O)NN2c3ccccc3CCc3ccccc32)c1,-,51,-,-,-
COc1ccc(C(CNC(=O)c2cccc(Br)c2)N2CCCC2)cc1 (stereo not drawn),-,41,-,-,-
COc1cccc(/C=N/NC(=O)CNC(=O)c2ccncc2)c1O,-,-,-,-,65
Cc1ccccc1CNC(=O)CN(c1cccc(C)c1C)S(C)(=O)=O,-,.,.,.,.
Cc1oc(-c2ccccc2F)nc1CS(=O)(=O)CC(=O)NCCCN1CCN(C)CC1,-,-,-,-,-
O=C(CNC(=O)C12CC3CC(CC(C3)C1)C2)N/N=C\c1ccco1,-,-,80,-,-
CCn1c(C)c(C(=O)c2ccccc2)c(C#N)c1C(=O)O,-,33,-,-,-
CCCN1CCC(Oc2cccc(C(=O)NCCc3ccccc3)c2)CC1,-,-,-,-,31.2
Nc1c2c(nc3ccc(Br)cc13)N(C1CCCCC1)CC2,-,74,.,.,-
Cc1ccc2[nH]c(CSc3nnc(NC(=O)COc4ccccc4C)s3)cc(=O)c2c1,-,.,.,.,-
